RE007 growth inh = qHTS Assay for Inhibitors of the HIV-1 protein Vpr; Potency, µM (top dose mostly 92.2 µM), for inactives: at the top dose activity change, negative = less growth, usual class: inhibitors; S. pombe RE007 Vpr strain, BacTiter-Glo ATP luminescence, 24 h; hit rate 0.21% among 360,000; active = well fitted falling curve with a large enough effect; inconclusive = small, poorly fitted or top-dose-only effect; inactive = no such curve, though single readings can be large or run the other way; note: potency is the fitted concentration of half-maximal effect; nearly all actives have a fitted effect of over 50% in size
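Fission yeast RE007 carrying one integrated HIV-1 vpr copy, seeded at OD 0.01 in PMG+AL medium with 23 nL pinned compound. Grown 24 h at 30 degrees; viability read by BacTiter-Glo luminescence after 5 min.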
Sm TGR inh = qHTS Assay for the Inhibitors of Schistosoma Mansoni Peroxiredoxins. purified TGR, DTNB reduction, TNB absorbance 405 nm. Potency, µM (highest dose often 114 µM), for inactives: top-dose activity change, negative = inhibition, actives largely listed as inhibitors. hit rate 3% among 360,000. AID 485364, 2010; note: potency is the fitted concentration of half-maximal effect; nearly all actives have a fitted effect of over 60% in size
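TGR 20 nM + NADPH 100 uM (dispensed conc.), cpd preinc 15 min RT; start with NADPH (500 uM addition) then DTNB (15 mM addition). Kinetic TNB absorbance, 405 nm filter. Four-parameter Hill fit across titration.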
FBPA Giardia inh = qHTS Assay for Inhibitors of Fructose-1,6-bisphosphate Aldolase from Giardia Lamblia; AID 2451, 2010; Potency, µM (titrated, usually from 59.6 µM), for inactives: at the highest dose activity, negative = inhibition, actives largely listed as inhibitors; A8B2U2; hit rate 0.71% among 290,000; purified Giardia FBPA; note: potency is the fitted concentration of half-maximal effect; nearly all actives have a fitted effect of over 55% in size
Target sequence (A8B2U2 whole entry, looked up): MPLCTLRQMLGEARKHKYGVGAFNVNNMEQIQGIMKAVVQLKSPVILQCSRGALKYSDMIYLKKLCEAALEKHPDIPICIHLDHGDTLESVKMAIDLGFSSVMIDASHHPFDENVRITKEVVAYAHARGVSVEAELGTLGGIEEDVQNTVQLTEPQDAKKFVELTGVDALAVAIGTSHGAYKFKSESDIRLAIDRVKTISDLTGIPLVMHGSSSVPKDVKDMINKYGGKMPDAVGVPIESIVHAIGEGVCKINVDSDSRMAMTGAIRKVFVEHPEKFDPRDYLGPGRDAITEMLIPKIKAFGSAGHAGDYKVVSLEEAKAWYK
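40 nM FBPA preincubated 10 min at RT with compound (up to 57.5 uM final), then substrate plus GAPDH/TPI/NAD/arsenate coupling and diaphorase/resazurin added. Fluorescence read after 20 min at RT, 525/598 nm.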
FMDV antiviral = High Throughput Screening for Foot and Mouth Disease Virus Antivirals; FMDV antiviral cell-based qHTS; Potency, µM (titrated, usually from 57.9 µM), without a hit: at the highest dose activity change, negative = inhibition, hits mostly inhibitors; hit rate 1.2% among 410,000; AID 1159524, 2015; calls by dose curve; tested in HEK293T cells; note: read-out not given here; potency is the fitted concentration of half-maximal effect; nearly all actives have a fitted effect of over 45% in size
HCMV inh = qHTS Assay for inhibitors of the human cytomegalovirus (HCMV); HFF cells, HCMV-luciferase reporter, 72 h; hits give low values; activity change, negative = inhibition, % at 57.5 µM; hit rate 4.5% among 410,000; AID 1259415, 2018; in the data active = activity change below about -60%; inconclusive = no clear call, values can overlap the other calls; inactive = above about -39%
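Inhibition of viral replication was scored as loss of reporter luminescence in HFFs infected with HCMV-luciferase (MOI 1 PFU/cell) for 72 h; compounds tested at 2 doses, normalized to buffer and Salinomycin controls.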
TbPYK inhibitor = qHTS of Trypanosoma Brucei Inhibitors; pyruvate kinase (Trypanosoma brucei), Q57TT1; TbPYK enzyme, Kinase-Glo Plus ATP luminescence, 45 min; Potency, µM (highest dose often 76.8 µM), for the others: at the highest dose activity, negative = inhibition, hits mostly inhibitors; hit rate 0.12% among 410,000; AID 624173, 2012; note: potency is the fitted concentration of half-maximal effect; nearly all actives have a fitted effect of over 50% in size
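Activity of T. brucei pyruvate kinase was followed by Kinase-Glo Plus luminescence after the enzyme reacted 45 min at room temperature with 130 uM ADP (final) and substrate. Test compounds were added before ADP at multiple concentrations.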
Active calls of the source: *; [ ] = another dose, or the depositor's remark. Compounds with a hit are over-represented: about 7.7% of the library has one in this group of screens. Unless noted, calls come from the whole dose curve; as a rule, active = well fitted curve in the direction sought with a large enough effect; inconclusive = small, poorly fitted or top-dose-only effect, or another doubt; inactive = no such curve, though single readings can be large; an effect the other way counts as inactive or inconclusive. % is set by controls: 0 for no effect and ±100 for the full control effect.

How did CCOc1cc(Br)c(C=O)cc1OCC do in these assays?
RE007 growth inh: 3%; Sm TGR inh: 7%; FBPA Giardia inh: 4%; FMDV antiviral: -21%; HCMV inh: -92*; TbPYK inhibitor: -1%

Results for CCOC(=O)c1cc(-c2ccc(C)cc2)n(CCCC(=O)Nc2cc(C)ccc2C)c1 ?
Sm TGR inh: -6%; FMDV antiviral: -8%; HCMV inh: active; TbPYK inhibitor: 2%[15.4 µM]

How did Cc1c(C(=O)N/N=C/c2ccc(N(C)C)cc2)[nH]c2ccc(Cl)cc12 do in these assays?
RE007 growth inh: 6%; Sm TGR inh: 4%; FBPA Giardia inh: 7%; FMDV antiviral: 41%; HCMV inh: -76*; TbPYK inhibitor: 3%

What do the screens show for `Cc1cccc(Cc2c(C)nc3c(-c4ccccc4)c(C)[nH]n3c2=O)c1`?
Sm TGR inh: -23%; FMDV antiviral: -9%; HCMV inh: -79*; TbPYK inhibitor: 4%

Results for CC(C)(C)OC(=O)N1CCC(c2c(C(=O)N3CCN(C(=O)c4ccco4)CC3)cnn2-c2ccccc2)CC1 ?
Sm TGR inh: inconclusive; FMDV antiviral: -9%; HCMV inh: 0; TbPYK inhibitor: -4%[15.4 µM]

How did O=S(=O)(NCC(c1ccco1)S(=O)(=O)c1cccs1)c1ccc(F)c(C(F)(F)F)c1 (stereo unspecified) do in these assays?
Sm TGR inh: 0.1µM*; FMDV antiviral: 29%; HCMV inh: -30; TbPYK inhibitor: -5%

Results for CCOC(=O)Nc1ccc(S(=O)(=O)Nc2cc(C)on2)cc1 ?
RE007 growth inh: 1%; Sm TGR inh: -13%; FBPA Giardia inh: 2%; FMDV antiviral: 2%; HCMV inh: -14; TbPYK inhibitor: -2%

Results for N#C/C(=N\Nc1ccc(Cl)c(Cl)c1)C(=O)C1CC1 ?
RE007 growth inh: inconclusive; Sm TGR inh: 12%; FBPA Giardia inh: 4%; FMDV antiviral: -9%; HCMV inh: -100*; TbPYK inhibitor: -18%

Results for COc1ccccc1N(C)S(=O)(=O)c1ccc(C(=O)Nc2ccncc2)cc1 ?
RE007 growth inh: 9%; Sm TGR inh: -1%; FMDV antiviral: 32µM*; HCMV inh: inconclusive; TbPYK inhibitor: -2%

Results for O=C(CSc1ccccc1)N1CCN(S(=O)(=O)c2ccccc2F)CC1 ?
RE007 growth inh: -5%; Sm TGR inh: -15%; FBPA Giardia inh: 4%; FMDV antiviral: 0%; HCMV inh: -13; TbPYK inhibitor: -3%

What do the screens show for `CCOc1ccccc1CN(CCc1ccc2c(c1)OCO2)Cc1ccc(CC)cc1`?
Sm TGR inh: 7%; FMDV antiviral: -2%; HCMV inh: inconclusive; TbPYK inhibitor: -2%

How did CC[C@@H]([C@H](C)O)n1ncn(-c2ccc(N3CCN(c4ccc(OCC5CO[C@@](Cn6cncn6)(c6ccc(F)cc6F)C5)cc4)CC3)cc2)c1=O (stereo partly specified) do in these assays?
TbPYK inhibitor: 17%

Results for C#CCn1c(S(=O)(=O)Cc2ccccc2Cl)nc(-c2ccccc2)c1-c1ccccc1 ?
RE007 growth inh: 2%; Sm TGR inh: 1%; FBPA Giardia inh: -4%; FMDV antiviral: -17%; HCMV inh: -70*; TbPYK inhibitor: 4%

How did c1ccc(N2CCN(Cc3nnc(-c4ccc5c(c4)OCO5)o3)CC2)cc1 do in these assays?
Sm TGR inh: 8%; FMDV antiviral: 19%; HCMV inh: 10; TbPYK inhibitor: 0%

Results for CCS(=O)(=O)N1CC2(C1)CN(S(=O)(=O)c1cccc(OC)c1)[C@@H](CO)c1[nH]c3cc(OC)ccc3c12 ?
HCMV inh: -4

How did Cc1nn(CCc2n[nH]c(=S)n2-c2cccc(Cl)c2)c(C)c1[N+](=O)[O-] do in these assays?
RE007 growth inh: -1%; Sm TGR inh: -3%; FBPA Giardia inh: -5%; FMDV antiviral: -15%; HCMV inh: 31; TbPYK inhibitor: inconclusive

What do the screens show for `O=C(CN1CCCCCC1)Nc1ccc(Cl)cn1`?
RE007 growth inh: 0%; Sm TGR inh: 40µM*; FBPA Giardia inh: 5%; FMDV antiviral: 15%; HCMV inh: -12; TbPYK inhibitor: -10%

Results for CCOc1ccc(OCC)c(NC(=O)C2CCN(S(=O)(=O)c3cn(C)cn3)CC2)c1 ?
Sm TGR inh: 2%; FMDV antiviral: -5%; HCMV inh: -23; TbPYK inhibitor: 5%

How did CC1C(=O)CCC2[C@]1(C)CCC1[C@]2(C)CC[C@@]2(C)C3CC(C)(C)CC[C@]3(C)CC[C@@]12C (stereo partly specified) do in these assays?
FBPA Giardia inh: 6%; FMDV antiviral: -19%

What do the screens show for `CSc1ccc(/C=C(/Sc2nnc(-c3ccccc3)o2)C(=O)O)cc1`?
RE007 growth inh: 1%; Sm TGR inh: 0%; FBPA Giardia inh: 5%; FMDV antiviral: 11%; HCMV inh: -69*; TbPYK inhibitor: -2%

How did C=CCN1CCc2c(cc(O)c(O)c2Cl)C(c2cccc(C)c2)C1 (stereo unspecified) do in these assays?
FBPA Giardia inh: -25%; FMDV antiviral: -22%

What do the screens show for `CCC(=O)N(C1=C(NC)C(=O)c2ccccc2C1=O)C(C)C`?
RE007 growth inh: -7%; Sm TGR inh: -3%; FBPA Giardia inh: -8%; FMDV antiviral: -17%; HCMV inh: -78*; TbPYK inhibitor: -13%

What do the screens show for `CCC(C)(C)n1nnnc1C(c1cc2ccc(OC)cc2[nH]c1=O)N1CCCCC1` (stereo unspecified)?
RE007 growth inh: -3%; Sm TGR inh: 3%; FBPA Giardia inh: 7%; FMDV antiviral: 48%; HCMV inh: -4; TbPYK inhibitor: 0%

How did CCn1ccnc1C(O)c1ccc(N(C)C)cc1 (stereo unspecified) do in these assays?
RE007 growth inh: 14%; Sm TGR inh: 10µM*; FBPA Giardia inh: -10%; FMDV antiviral: 17%; HCMV inh: 7; TbPYK inhibitor: 7%

What do the screens show for `Cc1ccccc1CN1C[C@@H]2C[C@@H](c3cn[nH]c3-c3ccc(F)cc3)N3CCC[C@@]23C1=O`?
RE007 growth inh: -22%; Sm TGR inh: -5%[57.1 µM]; FBPA Giardia inh: 2%; FMDV antiviral: 15%; HCMV inh: -71*; TbPYK inhibitor: 1%

Compound activity: PubChem BioAssay, National Center for Advancing Translational Sciences (NCATS)
